Laboratory results: the supplement of paper PMC10849652
The full data set covers some 7,900 targets. This sample favours those with a hit. About 0.6% of all pairs of compound and target were hits.

What follows are molecules tested against ZNF511 isoform 1 (UniProt Q8NB15) (assay: log2 fold change, soluble protein after heating vs DMSO (PISA); higher = thermal stabilisation; K562 cells, 10 uM, 30 min; active = over 0.2 and 3.5 SD of the protein, either way, in both replicates (recomputed)).
How it was run: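 K562 cells at 2×10^6 cells/mL were given 10 μM compound for 30 min. Aliquots then went through 3 min of heating across 48°C-58°C, were pooled, and were extracted in PBS with 0.5% NP-40 at 4°C, and the supernatant after 21,000xg for 90 min was quantified by TMTpro 16plex LC-MS/MS with channel sums equalised. Thermal stability relative to control samples, from duplicates, is given as log2 fold change.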

Sequence of ZNF511 isoform 1 (Q8NB15 whole entry, looked up, canonical isoform): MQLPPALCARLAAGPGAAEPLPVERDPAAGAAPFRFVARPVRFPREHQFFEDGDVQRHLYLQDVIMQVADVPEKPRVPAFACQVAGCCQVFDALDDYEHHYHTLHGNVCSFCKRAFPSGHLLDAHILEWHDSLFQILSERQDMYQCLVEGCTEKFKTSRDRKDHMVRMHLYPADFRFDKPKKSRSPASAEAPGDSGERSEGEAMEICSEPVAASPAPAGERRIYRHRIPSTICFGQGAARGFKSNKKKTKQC

log2 fold change, inactive:
Cc1ccc(NC(=O)c2ccc(CN3CC[C@H](N(C)C)C3)c(C(F)(F)F)c2)cc1Nc1nccc(-c2cncnc2)n1 [bafetinib] -0.098
CNC(=O)c1ccc(Nc2ncc(C(F)(F)F)c(NCc3nccnc3N(C)S(C)(=O)=O)n2)cc1 [defactinib] -0.128
CCCS(=O)(=O)Nc1ccc(F)c(C(=O)c2c[nH]c3ncc(Cl)cc23)c1F 0.014
Cc1ccc(NC(=O)c2cccc(N(C)C)c2)cc1NC(=O)c1ccc(O)cc1 0.012
CCN(CCCOc1ccc2c(Nc3cc(CC(=O)Nc4cccc(F)c4)[nH]n3)ncnc2c1)CCOP(=O)(O)O [barasertib] -0.041
Cc1ccc2c(=O)c3ccccc3n(CCCN)c2c1C 0.17
COC(=O)[C@H](CCSC)NC(=O)c1ccc(NC[C@@H](N)CS)cc1-c1ccccc1 -0.201
CCCS(=O)(=O)Nc1ccc(F)c(C(=O)c2c[nH]c3ncc(-c4ccc(Cl)cc4)cc23)c1F [vemurafenib] -0.087
O=C1NC(=O)/C(=C\c2ccc3nccnc3c2)S1 0.017
Cn1cncc1[C@@](N)(c1ccc(Cl)cc1)c1ccc2c(c1)c(-c1cccc(Cl)c1)cc(=O)n2C [tipifarnib] 0.062
Cc1ccc(Sc2cncc3sc(C(N)=O)cc23)cc1 0.018
CN(CCOc1ccc(C[C@@H]2SC(=O)NC2=O)cc1)c1ccccn1 (racemic) [rosiglitazone] 0.085
